Bioassay records as filed in PubChem BioAssay.
HGIII-sPLA2 inh = Inhibits HGIII-sPLA2 liposome hydrolysis, primary screen | QFRET BODIPY PC-A2 liposome hydrolysis, fluorescence | inhibition, % at 12.2 µM | 370,000 compounds, 0.56% hits;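 active = inhibition above mean plus 3 SD of compounds lying within the high and low control bounds, cut at about 19% in these data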
DAGLB inhibitor = diacylglycerol lipase beta (human) inhibition; Q8NCG7; 340,000 compounds, 0.059% hits; AID 504411; inhibition, % at 5.17 µM; HEK293T DAGLB membrane lysate, EnzChek fluorogenic substrate; in the data active = inhibition above about 34%
PLC-gamma1 inh = PLC-gamma1 (human) inhibition, primary screen. purified PLC-gamma1, fluorogenic substrate, fluorescence. inhibition, % at 12.2 µM. 370,000 compounds, 0.84% hits; in the data active = inhibition above about 9.5%
PLC-beta3 inh = PLC-beta3 (human) inhibition, primary screen | AID 720704 | Purified PLC-beta3, fluorogenic substrate, fluorescence | 370,000 compounds, 0.18% hits | Q01970 | inhibition, % at 12.2 µM; in the data active = inhibition above about 11%
Target sequence (Q01970 whole entry, looked up): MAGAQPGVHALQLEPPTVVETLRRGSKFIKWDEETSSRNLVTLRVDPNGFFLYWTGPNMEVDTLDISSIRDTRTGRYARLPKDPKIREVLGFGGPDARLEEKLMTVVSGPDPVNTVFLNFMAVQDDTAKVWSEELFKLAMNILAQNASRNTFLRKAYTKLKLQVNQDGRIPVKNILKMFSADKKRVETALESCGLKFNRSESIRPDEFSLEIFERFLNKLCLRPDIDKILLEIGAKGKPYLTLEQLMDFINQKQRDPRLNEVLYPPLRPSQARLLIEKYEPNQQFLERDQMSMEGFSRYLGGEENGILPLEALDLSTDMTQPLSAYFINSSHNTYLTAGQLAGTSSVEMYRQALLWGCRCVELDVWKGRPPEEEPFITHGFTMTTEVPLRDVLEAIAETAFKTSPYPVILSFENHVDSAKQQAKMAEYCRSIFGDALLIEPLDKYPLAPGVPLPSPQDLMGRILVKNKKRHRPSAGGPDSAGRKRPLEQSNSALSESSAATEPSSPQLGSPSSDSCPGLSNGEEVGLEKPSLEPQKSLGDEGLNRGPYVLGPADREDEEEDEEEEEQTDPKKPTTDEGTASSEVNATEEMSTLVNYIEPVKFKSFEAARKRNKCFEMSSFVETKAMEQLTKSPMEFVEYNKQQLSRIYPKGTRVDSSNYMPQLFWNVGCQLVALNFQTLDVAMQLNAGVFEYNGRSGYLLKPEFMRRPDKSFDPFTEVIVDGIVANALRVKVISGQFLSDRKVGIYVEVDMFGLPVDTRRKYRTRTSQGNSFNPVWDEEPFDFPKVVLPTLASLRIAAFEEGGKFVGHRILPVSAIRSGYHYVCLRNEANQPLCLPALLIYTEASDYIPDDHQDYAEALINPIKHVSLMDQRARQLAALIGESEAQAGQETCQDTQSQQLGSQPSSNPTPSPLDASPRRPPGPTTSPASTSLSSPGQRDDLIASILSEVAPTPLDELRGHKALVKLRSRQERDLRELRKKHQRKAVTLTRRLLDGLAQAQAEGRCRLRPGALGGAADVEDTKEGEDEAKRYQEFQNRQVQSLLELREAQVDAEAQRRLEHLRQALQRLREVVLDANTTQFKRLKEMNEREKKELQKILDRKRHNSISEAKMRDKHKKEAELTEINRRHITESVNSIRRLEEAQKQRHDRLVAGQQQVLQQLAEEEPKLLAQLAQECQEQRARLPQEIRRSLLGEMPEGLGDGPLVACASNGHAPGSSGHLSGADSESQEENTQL
sPLA2 confirm = human GIII-sPLA2 inhibition, confirmation | shares compounds with HGIII-sPLA2 inh | recombinant hGIII-sPLA2, BODIPY PC-A2 QFRET fluorescence | inhibition, % at 12.2 µM | 2,000 compounds, 34% hits | AID 743280;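 active = mean inhibition across triplicates above the hit cutoff set in the earlier primary screen, cut at about 19% in these data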
BODIPY interf = counter-screen for HGIII-sPLA2 inhibitors: 535nm fluorescence interference | inhibition, % at 12.2 µM | shares compounds with HGIII-sPLA2 inh | 2,000 compounds, 8.5% hits | AID 743282 | BODIPY FL product fluorescence interference, QFRET;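 active = average inhibition above the solvent-only control mean plus 3 SD, cut at about 6% in these data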
Large screens that a line does not name were inactive (follow-up assays come after a bar, where shown). A selection: hits, their analogues and other compounds. The true share with any hit is near 1.5%.

COC(=O)C1CN(Cc2cn(Cc3ccc(Cl)cc3)nn2)CCS(=O)(=O)N1Cc1ccc(Cl)cc1 (stereo not drawn)	none (no result: DAGLB inhibitor)
CC(C)(C)c1ccccc1NC(=O)Nc1nc(C(N)c2ccccc2)cs1 (stereo not drawn)	none (no result: DAGLB inhibitor)
COC(=O)[C@]12C[C@H](CC(=O)NCCC(C)C)C(=O)N(Cc3ccco3)C1=C[C@H](C(C)(C)C)O[C@@H]2C	none (no result: DAGLB inhibitor)
C=CCN1C(=O)[C@H](CC(=O)NCc2cccc(C(F)(F)F)c2)[C@@]2(C(=O)OCC)CCCC=C12	none (no result: DAGLB inhibitor)
O=C1C[C@H](C(=O)Nc2ccc(Cl)cc2)[C@@H](c2ccccc2)O1	none (no result: DAGLB inhibitor)
COc1ccccc1NC(=O)NNC(=O)c1ccc2ccccc2c1	none
CC(C)CC(N)c1csc(NC(=O)Nc2ccccc2C(C)C)n1 (stereo not drawn)	HGIII-sPLA2 inh 22 (no result: DAGLB inhibitor) | sPLA2 confirm inactive | BODIPY interf inactive
NC(=S)N/N=C/c1c(O)c(Br)cc2oc3c(c12)CCCC3	HGIII-sPLA2 inh 33 | sPLA2 confirm 31 | BODIPY interf 6.2
Cn1cc(Cl)c(C(=O)NNC(=S)NCc2ccco2)n1	HGIII-sPLA2 inh 29.7 | sPLA2 confirm 25.0 | BODIPY interf 6.3
Cc1ccc(OCc2nnc(N)s2)cc1	none
CC(C)c1ccc(NC(=O)Nc2nc(C(N)COCc3ccccc3)cs2)cc1 (stereo not drawn)	HGIII-sPLA2 inh 22 (no result: DAGLB inhibitor) | sPLA2 confirm inactive | BODIPY interf inactive
CC1Cn2c(CCc3ccccc3)nnc2S1 (stereo not drawn)	none
COC(=O)c1ccc2c(c1O)C(=O)c1ccccc1C2=O	none
COc1ccc(NC(=S)N2CCN(c3ccc4c(c3)C3CCN(C(=O)OCc5ccccc5)C4C3)CC2)c(OC)c1 (stereo not drawn)	HGIII-sPLA2 inh 24.7 (no result: DAGLB inhibitor) | sPLA2 confirm inactive | BODIPY interf inactive
CCC(=O)Nc1ccc(C(=O)NNC(=O)CCCCC(=O)NNC(=O)c2ccc(NC(=O)CC)cc2)cc1	HGIII-sPLA2 inh 22.4 | sPLA2 confirm inactive | BODIPY interf inactive
C/C(=N\Nc1nc(-c2cc(C)ccc2C)cs1)c1cc2c(ccc3ccccc32)oc1=O	none
Cc1ncc(CO)c(/C=N/NC(=S)Nc2ccc(F)cc2)c1O	HGIII-sPLA2 inh 20 | sPLA2 confirm 20 | BODIPY interf inactive
CN1CC(=O)N(CC(=O)NCCc2ccc(F)cc2)c2ccccc2C1=O	none
CCCCNC(=S)NNC(=O)c1nn(C)c(C)c1Cl	HGIII-sPLA2 inh 23.3 | sPLA2 confirm 20.6 | BODIPY interf inactive
CC(C)NC(=O)NC1CCN(CC(=O)Nc2ccc3c(c2)OCCO3)CC1	none (no result: DAGLB inhibitor)
CCCCNC(=S)Nc1ccc2cn[nH]c2c1	HGIII-sPLA2 inh 21.2 | sPLA2 confirm inactive | BODIPY interf inactive
